Results filed as inconclusive are left out. Calls of active or inactive are those of the source. Unless noted, calls come from the whole dose curve.
Assays:
[1] = Nuclear factor erythroid 2-related factor 2/antioxidant responsive element (Nrf2/ARE) small molecule agonists: qHTS cell viability counter screen in human keratinocytes (AID 1919968; active = well fitted curve in the direction sought with a large enough effect in the repeat runs; an effect the other way counts as inactive or inconclusive; note: nearly all actives have a fitted effect of over 55% in size)
How it was run: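 Measured as CellTiter-Fluor fluorescence, this readout tracks cytotoxicity in the same wells as the ARE-luciferase screen. HaCaT reporter cells (1,500/well) received compounds after a 5 h pre-incubation and were exposed for 23 h.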

[2] = Nuclear factor erythroid 2-related factor 2/antioxidant responsive element (Nrf2/ARE) small molecule agonists: luciferase reporter gene qHTS assay in human keratinocytes (AID 1919969); note: nearly all actives have a fitted effect of over 35% in size
[3] = target: Gonadotropin-releasing hormone receptor (Homo sapiens) (UniProt P30968); assay: Human gonadotropin-releasing hormone receptor (GnRHR) small molecule agonists, calcium flux assay in GnRHR-HEK293 cells (AID 1920063); note: nearly all actives have a fitted effect of over 35% in size
Chain of Gonadotropin-releasing hormone receptor (Homo sapiens) (P30968 whole entry, looked up): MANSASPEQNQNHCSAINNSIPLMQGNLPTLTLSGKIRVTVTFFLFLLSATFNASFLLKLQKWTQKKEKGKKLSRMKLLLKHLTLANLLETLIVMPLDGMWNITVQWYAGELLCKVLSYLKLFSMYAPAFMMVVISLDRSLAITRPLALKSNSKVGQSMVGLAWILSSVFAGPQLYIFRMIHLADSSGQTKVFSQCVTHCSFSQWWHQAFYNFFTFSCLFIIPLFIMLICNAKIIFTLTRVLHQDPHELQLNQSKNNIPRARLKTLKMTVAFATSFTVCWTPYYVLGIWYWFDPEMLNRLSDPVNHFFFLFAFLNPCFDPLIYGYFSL
How it was run: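 Fluorescence kinetics (480 nm excitation, 540 nm emission; 3 min, 1 s steps) report calcium mobilisation in human GnRHR-HEK293 cells in agonist mode. Dye incubation: 1 h, 37 C.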

[4] = target: KiSS-1 receptor (Homo sapiens) (UniProt Q969F8); assay: Human kisspeptin (KISS1R) small molecule agonists, calcium flux assay in KISS1R-HEK293 cells (AID 1920064; active = well fitted curve in the direction sought with a large enough effect in the repeat runs; an effect the other way counts as inactive or inconclusive)
Chain of KiSS-1 receptor (Homo sapiens) (Q969F8 whole entry, looked up): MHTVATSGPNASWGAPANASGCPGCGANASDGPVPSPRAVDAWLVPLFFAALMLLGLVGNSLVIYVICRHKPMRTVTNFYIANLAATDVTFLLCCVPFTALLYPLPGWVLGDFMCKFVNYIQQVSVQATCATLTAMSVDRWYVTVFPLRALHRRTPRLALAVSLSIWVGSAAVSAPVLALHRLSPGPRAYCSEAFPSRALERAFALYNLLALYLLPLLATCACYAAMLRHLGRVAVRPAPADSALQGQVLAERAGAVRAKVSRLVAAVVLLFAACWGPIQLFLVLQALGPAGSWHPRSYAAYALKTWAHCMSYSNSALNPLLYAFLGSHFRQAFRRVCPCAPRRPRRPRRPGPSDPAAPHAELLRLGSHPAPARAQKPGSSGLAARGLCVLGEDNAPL
How it was run: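 Measures KISS1R agonism through calcium-sensitive dye fluorescence in stably transfected HEK293 cells, read for 3 min after pin-tool compound delivery; 15-point titrations in triplicate.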

[5] = G protein-coupled receptor (GPCR) small molecule agonists, calcium flux assay: HEK293 wild type cell line counter screen (AID 1920065)
How it was run: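 Readout: fluorescence at 480 nm excitation/540 nm emission, sampled at 1 s intervals for 3 min. Cells had been cultured 18 h, then dye-loaded 1 h at 37 C before compound or ATP addition.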

[6] = p53 small molecule agonists, cell-based qHTS assay with human liver microsomes (AID 1963577);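 note: p53 response element beta-lactamase reporter cells with liver microsomes plus NADPH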
How it was run: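 Reporter activation was measured by LiveBLAzer fluorescence intensity in p53RE-bla cells, which had been exposed to compounds for 16 h at 37 C alongside 0.5 mg/mL human liver microsomes and 0.5 mg/mL NADPH (final concentrations).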

[7] = p53 small molecule agonists, cell-based qHTS assay with rat liver microsomes (AID 1963578)
How it was run: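 Compound in DMSO added to p53RE-bla cells 5 h post-plating; rat microsomes/NADPH 0.5 mg/mL final; 16 h, 37 C; LiveBLAzer 2 h RT.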

[8] = p53 small molecule agonists, cell-based qHTS assay with human liver microsomes: qHTS cell viability counter screen (AID 1963579); note: nearly all actives have a fitted effect of over 45% in size
How it was run: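 HLM-supplemented (0.5 mg/mL final) and NADPH-supplemented (0.5 mg/mL final) p53RE-bla cultures, 4,000 cells per well, were dosed with compounds in DMSO for 16 h at 37 C; luminescent ATP detection (CellTiter-Glo, 30 min, room temperature) quantified surviving cells.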

[9] = p53 small molecule agonists, cell-based qHTS assay with rat liver microsomes: qHTS cell viability counter screen (AID 1963580); note: nearly all actives have a fitted effect of over 45% in size
How it was run: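 Intracellular ATP, by CellTiter-Glo luminescence, defines viability. HCT-116 p53RE-bla cells, 4,000 per well, were compound-treated in the presence of rat liver microsomes and NADPH for 16 h at 37 C.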

[10] = p53 small molecule agonists, cell-based qHTS assay: qHTS cell viability counter screen (AID 1963581); note: nearly all actives have a fitted effect of over 45% in size
How it was run: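 In the same plates used for the p53 bla reporter, HCT-116 cells given compounds for 16 h at 37 C received CellTiter-Glo; luminescence was recorded 30 min later at room temperature.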

[11] = p53 small molecule agonists, cell-based qHTS assay (AID 1963582; active = well fitted activation curve with a large enough effect in the signal ratio in the repeat runs, not every such curve was filed as active; the % refers to the signal ratio)
How it was run: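 Compounds are pin-transferred in DMSO onto p53RE-bla cells and incubated 16 h at 37 C. The B/G FRET beta-lactamase substrate is then applied for 2 h at RT and fluorescence recorded.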

[12] = target: 5-hydroxytryptamine receptor 2A (Homo sapiens) (UniProt P28223); assay: 5-hydroxytryptamine receptor 2A (HTR2A) small molecule antagonists, cell-based qHTS assay (AID 1963586); note: nearly all actives have a fitted effect of over 45% in size
Chain of 5-hydroxytryptamine receptor 2A (Homo sapiens) (P28223 whole entry, looked up): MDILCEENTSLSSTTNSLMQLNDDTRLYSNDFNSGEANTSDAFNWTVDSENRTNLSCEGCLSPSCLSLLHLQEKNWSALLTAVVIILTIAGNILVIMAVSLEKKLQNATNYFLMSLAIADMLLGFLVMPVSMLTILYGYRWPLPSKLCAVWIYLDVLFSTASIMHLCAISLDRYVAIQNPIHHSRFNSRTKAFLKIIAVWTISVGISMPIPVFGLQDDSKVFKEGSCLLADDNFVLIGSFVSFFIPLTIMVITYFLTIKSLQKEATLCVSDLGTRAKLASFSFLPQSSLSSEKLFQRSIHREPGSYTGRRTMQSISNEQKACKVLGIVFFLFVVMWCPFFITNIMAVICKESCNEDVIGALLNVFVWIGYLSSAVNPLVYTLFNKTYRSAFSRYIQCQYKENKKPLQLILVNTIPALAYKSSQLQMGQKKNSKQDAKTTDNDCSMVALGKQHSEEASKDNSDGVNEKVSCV
How it was run: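 Antagonist-mode intracellular calcium assay: DOI (4 nM) added after 5 min compound pre-incubation at room temperature to dye-loaded HTR2A-CHO cells. Fluorescence followed for 3 min, sampled every second.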

[13] = target: 5-hydroxytryptamine receptor 2A (Homo sapiens) (UniProt P28223); assay: 5-hydroxytryptamine receptor 2A (HTR2A) small molecule agonists, cell-based qHTS assay (AID 1963587); note: nearly all actives have a fitted effect of over 30% in size
How it was run: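 Kinetic calcium-flux fluorescence (2 min, 1 sec intervals) after compound addition in agonist mode. HTR2A-CHO cells were cultured 18 h, then dye-loaded 1 h at 37 C.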

[14] = target: Muscarinic acetylcholine receptor M1 (Homo sapiens) (UniProt P11229); assay: Cholinergic receptor muscarinic 1 (CHRM1) small molecule antagonists, cell-based qHTS assay (AID 1963588); note: nearly all actives have a fitted effect of over 40% in size
Chain of Muscarinic acetylcholine receptor M1 (Homo sapiens) (P11229 whole entry, looked up): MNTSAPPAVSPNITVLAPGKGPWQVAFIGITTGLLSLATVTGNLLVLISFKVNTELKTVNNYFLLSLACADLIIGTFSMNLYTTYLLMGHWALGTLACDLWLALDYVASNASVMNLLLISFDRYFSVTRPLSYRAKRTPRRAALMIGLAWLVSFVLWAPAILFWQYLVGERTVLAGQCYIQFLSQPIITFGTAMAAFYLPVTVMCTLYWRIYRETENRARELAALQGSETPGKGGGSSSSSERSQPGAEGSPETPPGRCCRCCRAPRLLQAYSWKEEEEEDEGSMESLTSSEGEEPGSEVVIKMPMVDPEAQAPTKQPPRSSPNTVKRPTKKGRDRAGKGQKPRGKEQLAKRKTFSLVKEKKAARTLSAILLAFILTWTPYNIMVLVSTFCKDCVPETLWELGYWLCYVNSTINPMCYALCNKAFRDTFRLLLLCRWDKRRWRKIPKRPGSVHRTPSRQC
How it was run: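 CHRM1-CHO calcium-flux assay, antagonist mode. Cells were seeded 18 h, dye-loaded 1 h at 37 C and given compound for 5 min at RT, then acetylcholine was added at 50nM. FDSS fluorescence was read 3 min; 15 concentrations, three runs.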

[15] = target: Muscarinic acetylcholine receptor M1 (Homo sapiens) (UniProt P11229); assay: Cholinergic receptor muscarinic 1 (CHRM1) small molecule agonists, cell-based qHTS assay (AID 1963589); note: nearly all actives have a fitted effect of over 35% in size
How it was run: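 Each compound was tested at 15 concentrations across three independent runs on dye-loaded CHO cells stably expressing human CHRM1, reading intracellular calcium fluorescence kinetically at 1 sec intervals.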

[16] = target: Beta-2 adrenergic receptor (Homo sapiens) (UniProt P07550); assay: Adrenergic beta2 receptor (ADRB2) small molecule antagonists, cell-based qHTS assay (AID 1963592); note: series mostly up to about 92 µM; nearly all actives have a fitted effect of over 50% in size
Chain of Beta-2 adrenergic receptor (Homo sapiens) (P07550 whole entry, looked up): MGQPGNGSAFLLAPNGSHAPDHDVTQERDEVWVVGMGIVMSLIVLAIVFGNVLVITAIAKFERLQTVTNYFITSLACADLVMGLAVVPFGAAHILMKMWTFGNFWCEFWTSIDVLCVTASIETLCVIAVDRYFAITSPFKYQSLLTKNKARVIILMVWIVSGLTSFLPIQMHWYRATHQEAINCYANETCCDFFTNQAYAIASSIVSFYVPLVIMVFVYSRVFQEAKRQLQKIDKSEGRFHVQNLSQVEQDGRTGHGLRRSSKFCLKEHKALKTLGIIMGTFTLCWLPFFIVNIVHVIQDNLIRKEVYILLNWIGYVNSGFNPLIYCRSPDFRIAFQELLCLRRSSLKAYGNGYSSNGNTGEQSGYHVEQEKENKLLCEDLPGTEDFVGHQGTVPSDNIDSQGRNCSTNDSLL
How it was run: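 Cells (CHO, stable ADRB2 overexpression) incubated 18-20hr at 37C; compounds added from DMSO; agonist mix (1nM isoproterenol, 100uM IBMX, 25uM Ro-20-1724) added; 0.5hr RT; d2-cAMP and anti-cAMP-cryptate added; 1hr RT; 665/615 nm read.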

[17] = target: D(2) dopamine receptor (Homo sapiens) (UniProt P14416); assay: Dopamine D2 receptor (DRD2) small molecule agonists, cell-based qHTS assay (AID 1963594); note: nearly all actives have a fitted effect of over 35% in size
Chain of D(2) dopamine receptor (Homo sapiens) (P14416 whole entry, looked up): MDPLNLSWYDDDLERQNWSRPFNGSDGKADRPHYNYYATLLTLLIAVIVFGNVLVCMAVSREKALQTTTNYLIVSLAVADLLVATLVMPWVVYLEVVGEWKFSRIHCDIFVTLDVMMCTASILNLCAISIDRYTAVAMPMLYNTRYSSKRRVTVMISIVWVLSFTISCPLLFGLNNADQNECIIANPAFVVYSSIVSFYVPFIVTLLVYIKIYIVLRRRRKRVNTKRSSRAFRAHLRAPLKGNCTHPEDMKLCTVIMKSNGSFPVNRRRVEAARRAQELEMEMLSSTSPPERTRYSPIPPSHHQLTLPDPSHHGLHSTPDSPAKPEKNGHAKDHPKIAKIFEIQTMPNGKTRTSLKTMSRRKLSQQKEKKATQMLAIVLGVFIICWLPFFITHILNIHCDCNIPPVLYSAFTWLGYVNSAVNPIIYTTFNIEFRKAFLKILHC
How it was run: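 cAMP accumulation in DRD2-HEK293 cells measured by HTRF after 1 h detection; compounds added 10 min before NKH477 (200nM […]) forskolin-analogue stimulation, 30 min at room temperature, with Ro20-1724 present at 0.1 mM final.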

[18] = target: D(2) dopamine receptor (Homo sapiens) (UniProt P14416); assay: Dopamine D2 receptor (DRD2) small molecule antagonists, cell-based qHTS assay (AID 1963595; active = well fitted inhibition curve with a large enough effect in the signal ratio in the repeat runs, with a control signal flat; the % refers to the signal ratio)
How it was run: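 HTRF cAMP read-out at 665 and 620 nm emission (340 nm excitation). Antagonist mode: compounds were tested against 12 nM quinpirole in DRD2-HEK293 cells, with 200 nM NKH477 raising cAMP and 0.1 mM Ro20-1724 blocking its breakdown.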

[19] = cAMP Responsive Elements (CRE) small molecule antagonists, cell-based qHTS assay (AID 1963591; active = well fitted inhibition curve with a large enough effect in the signal ratio in the repeat runs, not every such curve was filed as active; the % refers to the signal ratio)
How it was run: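 Inhibition of NKH477-driven (0.25 uM final) CRE-beta-lactamase signal in HEK293T cells, 3 h compound exposure at 37 °C, detected by FRET substrate fluorescence.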
% is set by controls: 0 for no effect and ±100 for the full control effect.

CCO[Si](C)(CCCOCC1CO1)OCC (stereo not given)
inactive: Potency [1] | Potency [2] | Potency [3] | outcome [4] | outcome [5] | Potency [6] | Potency [7] | Potency [8] | Potency [9] | Potency [10] | Potency [11] | Potency [12] | Potency [13] | Potency [14] | Potency [15] | Potency [16] | Potency [17] | Potency [18]

CC1(C)C(=O)C(C)(C)C1=O
inactive: Potency [1] | Potency [2] | Potency [3] | outcome [4] | outcome [5] | Potency [6] | Potency [7] | Potency [8] | Potency [9] | Potency [10] | Potency [11] | Potency [12] | Potency [13] | Potency [14] | Potency [15] | Potency [19] | Potency [16] | Potency [17] | Potency [18]

Nc1ncnc2c1ncn2[C@H]1CC[C@@H](CO)O1
inactive: Potency [1] | Potency [2] | Potency [3] | outcome [4] | outcome [5] | Potency [6] | Potency [7] | Potency [8] | Potency [9] | Potency [10] | Potency [11] | Potency [12] | Potency [13] | Potency [14] | Potency [15] | Potency [16] | Potency [17] | Potency [18]

CCCCC(=O)O[C@]1(C(=O)CO)CC[C@H]2[C@@H]3CCC4=CC(=O)CC[C@]4(C)[C@H]3[C@@H](O)C[C@@]21C
inactive: Potency [1] | Potency [2] | Potency [3] | outcome [4] | outcome [5] | Potency [6] | Potency [7] | Potency [8] | Potency [9] | Potency [10] | Potency [11] | Potency [12] | Potency [13] | Potency [14] | Potency [15] | Potency [16] | Potency [17] | Potency [18]

CC(=O)Oc1cc2c(s1)CCN(C(C(=O)C1CC1)c1ccccc1F)C2 (stereo not given)
inactive: Potency [1] | Potency [2] | Potency [3] | outcome [4] | outcome [5] | Potency [6] | Potency [7] | Potency [8] | Potency [9] | Potency [10] | Potency [11] | Potency [12] | Potency [13] | Potency [14] | Potency [15] | Potency [16] | Potency [17] | Potency [18]

CCOc1cc(OCC)c(C(=O)CCC(=O)O)cc1OCC
inactive: Potency [1] | Potency [2] | Potency [3] | outcome [4] | outcome [5] | Potency [6] | Potency [7] | Potency [8] | Potency [9] | Potency [10] | Potency [11] | Potency [12] | Potency [13] | Potency [14] | Potency [15] | Potency [16] | Potency [17] | Potency [18]

CCc1cccc(C)c1N(C(=O)C(=O)O)C(C)COC (stereo not given)
inactive: Potency [1] | Potency [2] | Potency [3] | outcome [4] | outcome [5] | Potency [6] | Potency [7] | Potency [8] | Potency [9] | Potency [10] | Potency [11] | Potency [12] | Potency [13] | Potency [14] | Potency [15] | Potency [19] | Potency [16] | Potency [17] | Potency [18]

NC(=O)c1ncn([C@@H]2O[C@H](CO)[C@@H](O)[C@H]2O)c1N
inactive: Potency [1] | Potency [2] | Potency [3] | outcome [4] | outcome [5] | Potency [6] | Potency [7] | Potency [8] | Potency [9] | Potency [10] | Potency [11] | Potency [12] | Potency [13] | Potency [14] | Potency [15] | Potency [19] | Potency [16] | Potency [17] | Potency [18]

Cc1oc(=O)oc1COC(=O)[C@@H]1N2C(=O)[C@@H](NC(=O)[C@H](N)c3ccccc3)[C@H]2SC1(C)C
inactive: Potency [1] | Potency [2] | Potency [3] | outcome [4] | outcome [5] | Potency [6] | Potency [7] | Potency [8] | Potency [9] | Potency [10] | Potency [11] | Potency [12] | Potency [13] | Potency [14] | Potency [15] | Potency [19] | Potency [16] | Potency [17]

CC(=O)c1ccc(C(C)=O)cc1
inactive: Potency [1] | Potency [2] | Potency [3] | outcome [4] | outcome [5] | Potency [6] | Potency [7] | Potency [8] | Potency [9] | Potency [10] | Potency [11] | Potency [12] | Potency [13] | Potency [14] | Potency [15] | Potency [19] | Potency [16] | Potency [17] | Potency [18]

Cc1cccn2c(=O)c(-c3nnn[nH]3)cnc12
inactive: activity change, negative = cytotoxicity [1] 0.925% [at 19 µM] | activity, positive = activation [2] -2.87% [at 19 µM] | activity change [3] -0.454% [at 11.8 µM, active compounds read high] | activation [4] 0.024% [at 15.8 µM] | activation [5] -0.181% [at 11.8 µM] | activation [6] 6.61% [at 13.5 µM] | activation [7] 0.054% [at 13.6 µM] | activity change, negative = cytotoxicity [8] -18.5% [at 13.5 µM] | activity change, negative = cytotoxicity [9] -1.1% [at 13.5 µM] | activity change, negative = cytotoxicity [10] -1.22% [at 13.5 µM] | activation [11] 1.33% [at 13.5 µM] | activity, negative = inhibition [12] 5.08% [at 12.7 µM] | activation [13] 1.65% [at 15.9 µM] | activity, negative = inhibition [14] -2.73% [at 12.6 µM] | activation [15] -0.574% [at 15.8 µM] | activity change, negative = inhibition [16] 1.4% [at 19 µM] | activation [17] 2.69% [at 19 µM] | activity change, negative = inhibition [18] -1.25% [at 18.9 µM]

O=C(O)CCCc1c[nH]c2ccccc12
inactive: Potency [1] | Potency [2] | Potency [3] | outcome [4] | outcome [5] | Potency [6] | Potency [7] | Potency [8] | Potency [9] | Potency [10] | Potency [11] | Potency [12] | Potency [13] | Potency [14] | Potency [15] | Potency [16] | Potency [17] | Potency [18]

Source: PubChem BioAssay (Tox21)
